Assay [1] deals with Bile acid receptor (Homo sapiens) (UniProt Q96RI1). In words: ATG_IR1_CIS: Attagene CIS-FACTORIAL HepG2 Assay for human Nuclear Receptor Subfamily 1 Group H Member 4 (NR1H4), IR1 submotif (AID 2282946). The settings on record: IR1 reporter transcription, actives raise or lower the signal. In short, it runs like this: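 HepG2 cells transiently transfected with multiplexed cis-element reporter units read endogenous transcription factor activity. After 24 h compound exposure, reporter mRNA was quantified by RT-PCR, fluorescent labelling, HpaI digestion and capillary electrophoresis; bidirectional fitting versus DMSO baseline.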
Chain of Bile acid receptor (Homo sapiens) (Q96RI1 whole entry, looked up): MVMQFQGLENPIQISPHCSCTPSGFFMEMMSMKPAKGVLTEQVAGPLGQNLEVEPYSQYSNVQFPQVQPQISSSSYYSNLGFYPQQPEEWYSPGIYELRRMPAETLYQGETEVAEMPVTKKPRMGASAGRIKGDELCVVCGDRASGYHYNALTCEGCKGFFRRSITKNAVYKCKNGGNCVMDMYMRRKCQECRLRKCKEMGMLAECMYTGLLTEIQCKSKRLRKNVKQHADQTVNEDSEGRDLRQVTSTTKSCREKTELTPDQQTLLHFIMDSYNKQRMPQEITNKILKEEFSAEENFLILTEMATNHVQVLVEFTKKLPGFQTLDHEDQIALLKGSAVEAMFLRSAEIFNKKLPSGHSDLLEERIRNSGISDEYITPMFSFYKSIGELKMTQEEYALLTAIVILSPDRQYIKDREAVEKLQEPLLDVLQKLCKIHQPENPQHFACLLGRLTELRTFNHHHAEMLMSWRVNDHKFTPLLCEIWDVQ

Assay [2] can be described thus: ATG_GRE_CIS: Attagene CIS-FACTORIAL HepG2 Assay for human Glucocorticoid Response Elements (GRE) (AID 2282947). The settings on record: HepG2 GRE cis-reporter, Attagene multiplex mRNA; actives raise or lower the signal. An outline of the steps:
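Reporter transcripts read by RT-PCR with capillary electrophoresis fluorescence after a 24 h chemical exposure of HepG2 cells transiently transfected with multiple cis-element reporter units. Gain or loss fitted against DMSO.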

Assay [3] is described as follows: ATG_ISRE_CIS: Attagene CIS-FACTORIAL HepG2 Assay for human Interferon Regulatory Factor 1 (IRF1) binding to an Interferon-Stimulated Response Element (ISRE) (AID 2282948). Conditions: HepG2 ISRE cis-reporter (Attagene), mRNA transcription readout; actives raise or lower the signal. In short, it runs like this:
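Multiplexed mRNA reporter readout in human liver HepG2 cells: cis-element-driven reporters transfected, compound added for 24 h, transcripts amplified, fluorescently labelled and sized by capillary electrophoresis; curve fitting bidirectional against DMSO.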

Assay [4] is described as follows: ATG_M_32_CIS: Attagene CIS-FACTORIAL HepG2 Assay for M32 Transcription Factor (Internal Marker) (AID 2282949).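 Further: background control marker of the multiplexed CIS panel rather than a real target.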 The settings on record: HepG2 Attagene cis-factorial M32 reporter, mRNA; actives raise or lower the signal. In short, it runs like this: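 HepG2 human liver cells transiently transfected with cis-promoter-driven multiple reporter transcription units, dosed 24 h. Reporter mRNA quantified by RT-PCR, FAM-labelled primer extension, HpaI digest and capillary electrophoresis; bidirectional fit versus DMSO baseline.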

Assay [5] can be described thus: ATG_M_06_CIS: Attagene CIS-FACTORIAL HepG2 Assay for M06 Transcription Factor (Internal Marker) (AID 2282950). The settings on record: HepG2 Attagene CIS-FACTORIAL M06 internal marker reporter; actives raise or lower the signal. In short, it runs like this:
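One of many multiplexed endpoints: HepG2 reporter mRNA after 24 h dosing, detected by RT-PCR and capillary electrophoresis fluorescence; gain or loss of signal analysed against DMSO.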

Assay [6] concerns the target Hypoxia-inducible factor 1-alpha (Homo sapiens) (UniProt Q16665). The experiment in a line: ATG_HIF1a_CIS: Attagene CIS-FACTORIAL HepG2 Assay for human Hypoxia Inducible Factor 1 (HIF1A) (AID 2282951). The settings on record: HepG2 Attagene cis-factorial HIF1a reporter transcription; actives raise or lower the signal. An outline of the steps:
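Cis-element reporter constructs were transiently transfected into HepG2 cells, which were treated for 24 h; reporter RNA was reverse-transcribed, amplified, labelled and resolved by capillary electrophoresis.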

Assay [7] has as its target Hepatocyte nuclear factor 6 (Homo sapiens) (UniProt Q9UBC0). The experiment in a line: ATG_HNF6_CIS: Attagene CIS-FACTORIAL HepG2 Assay for human Hepatocyte Nuclear Factor 6 (HNF6) (AID 2282952). The settings on record: HepG2 Attagene cis-factorial HNF6 reporter transcription; actives raise or lower the signal. An outline of the steps:
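Endogenous factor activity read in transiently transfected HepG2 via promoter-regulated reporter transcripts. RNA harvested 24 h post-dosing, reverse-transcribed, PCR-amplified, FAM-labelled, HpaI-digested and resolved by capillary electrophoresis; fitted in both directions against DMSO.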

Assay [8] has as its target Heat shock factor protein 1 (Homo sapiens) (UniProt Q00613). In words: ATG_HSE_CIS: Attagene CIS-FACTORIAL HepG2 Assay for human Heat Shock Transcription Factor 1 (HSE) (AID 2282953). The settings on record: HepG2 HSE cis-reporter, Attagene RNA transcription; actives raise or lower the signal. In short, it runs like this:
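Using HepG2 with transfected cis-driven reporter constructs, compound effects on endogenous factor activity are scored as reporter mRNA change at 24 h. Detection: RT-PCR, HpaI digestion, capillary electrophoresis; bidirectional fitting to DMSO.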

Assay [9] is described as follows: ATG_MRE_CIS: Attagene CIS-FACTORIAL HepG2 Assay for human Metal Responsive Element (MRE) (AID 2282954). Conditions: HepG2 MRE cis-reporter transcription, Attagene multiplex; actives raise or lower the signal. In short, it runs like this:
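Endogenous MRE-dependent transcription read as reporter mRNA in transiently transfected human HepG2 cells at 24 h. RNA reverse-transcribed, PCR-amplified, labelled and resolved by capillary electrophoresis; gain or loss relative to DMSO.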

Assay [10] can be described thus: ATG_PBREM_CIS: Attagene CIS-FACTORIAL HepG2 Assay for human Phenobarbital-responsive Enhancer Module (PBREM) (AID 2282955). The settings on record: HepG2 PBREM cis-reporter, Attagene multiplexed transcription; actives raise or lower the signal. In short, it runs like this:
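Multiplexed cis-reporter readout in human hepatoma HepG2 cells; PBREM-regulated transcript quantified after 24 h exposure by fluorescent RT-PCR fragment analysis. Signal changes up or down fitted relative to DMSO.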

Assay [11] concerns the target Paired box protein Pax-6 (Homo sapiens) (UniProt P26367). In words: ATG_Pax6_CIS: Attagene CIS-FACTORIAL HepG2 Assay for human Paired Box 6 (PAX6) (AID 2282956). The settings on record: HepG2 CIS-FACTORIAL PAX6 reporter transcription, RNA readout; actives raise or lower the signal. An outline of the steps:
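Fluorescent RT-PCR products separated by capillary electrophoresis report PAX6-linked promoter mRNA in HepG2 cells 24 h post-dose. Curves fitted bidirectionally, DMSO as negative control.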

A short description of assay [12]: ATG_PXRE_CIS: Attagene CIS-FACTORIAL HepG2 Assay for human Pregnane X Receptor Element (PXRE) (AID 2282957). Conditions: HepG2 Attagene CIS-FACTORIAL PXRE reporter, mRNA; actives raise or lower the signal. In short, it runs like this: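 Reporter transcripts under endogenous PXR-responsive cis-regulation quantified from total RNA of transfected HepG2 cells 24 h post-dosing, via RT-PCR with fluorescent primer extension and capillary electrophoresis. Gain or loss of signal fitted against DMSO baseline.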

Assay [13] in a line: ATG_PPRE_CIS: Attagene CIS-FACTORIAL HepG2 Assay for human Peroxisome Proliferator-activated Response Element (PPRE) (AID 2282958). Conditions: HepG2 PPRE cis-element reporter, Attagene transcription factor profiling; actives raise or lower the signal. An outline of the steps:
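DMSO served as negative control and baseline for bidirectional curve fitting. Signal came from PPRE-regulated reporter mRNA in HepG2 cells, measured 24 h post-dosing by RT-PCR, 6-FAM primer extension and capillary electrophoresis.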

Assay [14] can be described thus: ATG_RORE_CIS: Attagene CIS-FACTORIAL HepG2 Assay for human RAR-related Orphan Receptor Element (RORE) (AID 2282959). The settings on record: HepG2 Attagene cis-factorial RORE reporter, mRNA; actives raise or lower the signal. An outline of the steps: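 Transfect HepG2 with MRTUs; treat 24 h; extract RNA; RT with oligo(dT); PCR with reporter-specific primers; 6-FAM primer extension; HpaI digest 2 h at 37 C; capillary electrophoresis. Fit vs DMSO, bidirectional.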

Assay [15] in a line: ATG_Sox_CIS: Attagene CIS-FACTORIAL HepG2 Assay for human SRY-box transcription factor (SOX) (AID 2282960). Conditions: HepG2 Attagene cis-factorial SOX reporter, mRNA; actives raise or lower the signal. An outline of the steps: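 Fluorescence-labelled cDNA fragments from reporter transcripts, sized by CE, give the signal. Cells: HepG2, transiently transfected with cis-regulated reporter units. Exposure 24 h; DMSO negative control; bidirectional curve fitting.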

Assay [16] has as its target Transcription factor Sp1 (Homo sapiens) (UniProt P08047). In words: ATG_Sp1_CIS: Attagene CIS-FACTORIAL HepG2 Assay for human Specificity Protein 1 (Sp1) (AID 2282961). The settings on record: HepG2 Sp1 cis-reporter transcription, actives raise or lower the signal. An outline of the steps:
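Chemicals are dosed onto HepG2 cells transfected with multiple cis-promoter reporter constructs, and after 24 h reporter RNA is reverse-transcribed, PCR-amplified and resolved by capillary electrophoresis for fluorescence quantitation; activity is scored up or down against DMSO.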

Assay [17] can be described thus: ATG_SREBP_CIS: Attagene CIS-FACTORIAL HepG2 Assay for human Sterol Regulatory Element Binding (SREBP) (AID 2282962). The settings on record: HepG2 Attagene cis-factorial SREBP reporter, mRNA; actives raise or lower the signal. An outline of the steps: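 Endogenous factor activity is measured in HepG2 through multiplexed reporter units under cis-element control. Following a 24 h incubation, reporter transcripts are reverse-transcribed, PCR-amplified and sized by capillary electrophoresis; activity is fitted in both directions relative to DMSO.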

Assay [18] deals with Signal transducer and activator of transcription 3 (Homo sapiens) (UniProt P40763). In words: ATG_STAT3_CIS: Attagene CIS-FACTORIAL HepG2 Assay for human Signal Transducer and Activator of Transcription 3 (STAT3) (AID 2282963). The settings on record: HepG2, Attagene cis-factorial STAT3 reporter transcription; actives raise or lower the signal. In short, it runs like this: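 Readout is reporter transcript quantified by RT-PCR and capillary electrophoresis, with 6-FAM primer extension and HpaI digestion. Total RNA is taken 24 h after dosing transiently transfected HepG2 carrying cis-regulated reporter units. Bidirectional fit against DMSO.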
Chain of Signal transducer and activator of transcription 3 (Homo sapiens) (P40763 whole entry, looked up): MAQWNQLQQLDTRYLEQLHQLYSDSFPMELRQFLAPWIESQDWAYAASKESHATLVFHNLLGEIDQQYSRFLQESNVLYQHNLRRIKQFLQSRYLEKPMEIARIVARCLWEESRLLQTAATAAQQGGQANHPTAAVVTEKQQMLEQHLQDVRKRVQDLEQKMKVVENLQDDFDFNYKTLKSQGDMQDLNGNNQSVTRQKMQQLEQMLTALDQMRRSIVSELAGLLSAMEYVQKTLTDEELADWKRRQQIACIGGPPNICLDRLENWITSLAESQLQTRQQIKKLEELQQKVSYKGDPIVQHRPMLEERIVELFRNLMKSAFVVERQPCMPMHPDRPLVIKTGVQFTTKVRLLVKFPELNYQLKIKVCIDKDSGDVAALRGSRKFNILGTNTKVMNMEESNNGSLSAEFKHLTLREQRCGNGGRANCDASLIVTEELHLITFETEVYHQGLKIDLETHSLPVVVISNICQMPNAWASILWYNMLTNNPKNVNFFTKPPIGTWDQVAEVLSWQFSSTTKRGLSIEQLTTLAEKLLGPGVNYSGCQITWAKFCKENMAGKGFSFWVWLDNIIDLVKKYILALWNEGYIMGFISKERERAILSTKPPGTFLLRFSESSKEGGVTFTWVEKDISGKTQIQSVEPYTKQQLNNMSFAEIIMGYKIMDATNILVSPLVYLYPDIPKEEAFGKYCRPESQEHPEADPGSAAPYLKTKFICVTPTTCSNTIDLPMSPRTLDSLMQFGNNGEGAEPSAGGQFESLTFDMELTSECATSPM

Assay [19] can be described thus: ATG_TCF_b_cat_CIS: Attagene CIS-FACTORIAL HepG2 Assay for human T-Cell-Factor with beta-catenin (TCF/b-cat) (AID 2282965). Conditions: HepG2 TCF/beta-catenin cis-reporter transcription, actives raise or lower the signal. An outline of the steps: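 Endogenous transcription factor activity is captured through cis-promoter reporter constructs transiently introduced into human HepG2 liver cells. Induced reporter mRNA is measured after 24 h and fitted bidirectionally relative to DMSO.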

Assay [20] in a line: ATG_TA_CIS: Attagene CIS-FACTORIAL HepG2 Assay for human TA Basal Promoter (AID 2282964). The settings on record: HepG2 Attagene CIS-factorial TA basal promoter reporter; actives raise or lower the signal. In short, it runs like this: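 Transient MRTU transfection of HepG2 preceded 24 h compound exposure. Reporter mRNA levels were then read by RT-PCR with capillary electrophoresis, and this background-control endpoint was fitted bidirectionally to DMSO.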

We go through three molecules from PubChem BioAssay (EPA / NIEHS).

Activity calls are given as the source filed them. How the source made its calls: active means hit-call score of the fitted dose curve at least 0.9, where 1 is the maximum; inactive means score below 0.9.

As a reminder, the AC50 is the midpoint of the concentration-response curve, whichever way the signal moves.

Chain of Transcription factor Sp1 (Homo sapiens) (P08047 whole entry, looked up): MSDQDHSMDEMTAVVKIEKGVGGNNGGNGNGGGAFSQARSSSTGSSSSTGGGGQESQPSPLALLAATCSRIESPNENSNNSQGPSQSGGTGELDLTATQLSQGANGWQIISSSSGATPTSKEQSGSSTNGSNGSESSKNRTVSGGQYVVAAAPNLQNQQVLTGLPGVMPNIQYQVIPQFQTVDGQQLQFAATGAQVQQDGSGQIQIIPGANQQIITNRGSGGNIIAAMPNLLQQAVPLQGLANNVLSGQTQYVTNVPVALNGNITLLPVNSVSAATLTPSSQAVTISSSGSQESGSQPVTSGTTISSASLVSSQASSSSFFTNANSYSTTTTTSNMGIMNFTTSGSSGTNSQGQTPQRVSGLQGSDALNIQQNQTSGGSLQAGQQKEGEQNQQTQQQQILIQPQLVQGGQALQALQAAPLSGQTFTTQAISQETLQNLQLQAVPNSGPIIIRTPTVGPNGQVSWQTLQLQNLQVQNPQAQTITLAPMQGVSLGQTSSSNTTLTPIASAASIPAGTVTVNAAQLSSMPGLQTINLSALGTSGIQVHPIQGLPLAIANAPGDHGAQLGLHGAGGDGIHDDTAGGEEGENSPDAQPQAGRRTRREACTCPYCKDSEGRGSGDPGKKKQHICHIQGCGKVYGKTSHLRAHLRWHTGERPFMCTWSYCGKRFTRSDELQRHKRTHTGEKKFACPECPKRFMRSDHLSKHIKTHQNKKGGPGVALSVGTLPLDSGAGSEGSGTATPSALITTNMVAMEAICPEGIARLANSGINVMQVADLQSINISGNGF
Chain of Paired box protein Pax-6 (Homo sapiens) (P26367 whole entry, looked up): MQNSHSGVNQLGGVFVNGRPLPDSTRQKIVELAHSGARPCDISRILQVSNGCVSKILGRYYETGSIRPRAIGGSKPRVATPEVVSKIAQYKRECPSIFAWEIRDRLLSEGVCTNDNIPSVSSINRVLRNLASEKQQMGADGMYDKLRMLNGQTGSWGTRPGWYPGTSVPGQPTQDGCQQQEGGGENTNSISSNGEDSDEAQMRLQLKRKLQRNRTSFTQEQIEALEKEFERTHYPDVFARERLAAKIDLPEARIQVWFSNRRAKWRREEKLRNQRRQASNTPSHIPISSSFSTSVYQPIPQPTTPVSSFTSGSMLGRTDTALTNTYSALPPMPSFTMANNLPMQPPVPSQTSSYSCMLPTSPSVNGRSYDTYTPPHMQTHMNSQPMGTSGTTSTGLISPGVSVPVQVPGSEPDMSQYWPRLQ
Chain of Hepatocyte nuclear factor 6 (Homo sapiens) (Q9UBC0 whole entry, looked up): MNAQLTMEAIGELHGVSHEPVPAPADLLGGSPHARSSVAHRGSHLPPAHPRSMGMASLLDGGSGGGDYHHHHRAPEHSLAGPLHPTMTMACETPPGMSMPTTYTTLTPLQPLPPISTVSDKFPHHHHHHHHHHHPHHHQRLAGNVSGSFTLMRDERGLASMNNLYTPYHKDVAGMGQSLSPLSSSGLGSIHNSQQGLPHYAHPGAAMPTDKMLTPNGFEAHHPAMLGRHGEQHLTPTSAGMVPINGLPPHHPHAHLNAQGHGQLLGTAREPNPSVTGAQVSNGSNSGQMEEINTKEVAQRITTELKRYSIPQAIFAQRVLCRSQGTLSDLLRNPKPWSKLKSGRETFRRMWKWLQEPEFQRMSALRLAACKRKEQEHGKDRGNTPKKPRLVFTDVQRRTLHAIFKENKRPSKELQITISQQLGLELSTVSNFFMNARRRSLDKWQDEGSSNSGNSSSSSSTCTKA
Chain of Hypoxia-inducible factor 1-alpha (Homo sapiens) (Q16665 whole entry, looked up): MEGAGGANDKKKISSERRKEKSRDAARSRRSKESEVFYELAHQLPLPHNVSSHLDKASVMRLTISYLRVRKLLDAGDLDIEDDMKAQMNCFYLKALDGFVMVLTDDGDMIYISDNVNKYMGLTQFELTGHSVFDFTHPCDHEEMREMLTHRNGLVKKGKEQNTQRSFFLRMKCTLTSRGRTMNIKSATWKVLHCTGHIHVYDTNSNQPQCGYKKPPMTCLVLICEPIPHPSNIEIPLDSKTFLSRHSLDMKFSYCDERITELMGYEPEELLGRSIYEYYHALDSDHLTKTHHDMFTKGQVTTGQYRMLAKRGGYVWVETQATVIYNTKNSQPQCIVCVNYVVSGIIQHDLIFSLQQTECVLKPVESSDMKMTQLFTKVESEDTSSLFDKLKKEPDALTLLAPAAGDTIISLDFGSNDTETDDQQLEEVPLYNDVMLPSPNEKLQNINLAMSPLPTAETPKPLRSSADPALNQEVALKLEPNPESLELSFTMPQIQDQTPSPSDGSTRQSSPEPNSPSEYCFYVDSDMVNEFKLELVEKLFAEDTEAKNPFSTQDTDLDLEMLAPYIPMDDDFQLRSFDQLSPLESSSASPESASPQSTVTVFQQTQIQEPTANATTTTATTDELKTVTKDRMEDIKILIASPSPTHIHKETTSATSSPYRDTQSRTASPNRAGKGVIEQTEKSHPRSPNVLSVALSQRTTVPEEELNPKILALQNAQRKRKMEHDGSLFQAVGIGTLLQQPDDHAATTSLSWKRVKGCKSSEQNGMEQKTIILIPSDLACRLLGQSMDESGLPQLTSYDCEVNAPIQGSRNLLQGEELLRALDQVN
Chain of Heat shock factor protein 1 (Homo sapiens) (Q00613 whole entry, looked up): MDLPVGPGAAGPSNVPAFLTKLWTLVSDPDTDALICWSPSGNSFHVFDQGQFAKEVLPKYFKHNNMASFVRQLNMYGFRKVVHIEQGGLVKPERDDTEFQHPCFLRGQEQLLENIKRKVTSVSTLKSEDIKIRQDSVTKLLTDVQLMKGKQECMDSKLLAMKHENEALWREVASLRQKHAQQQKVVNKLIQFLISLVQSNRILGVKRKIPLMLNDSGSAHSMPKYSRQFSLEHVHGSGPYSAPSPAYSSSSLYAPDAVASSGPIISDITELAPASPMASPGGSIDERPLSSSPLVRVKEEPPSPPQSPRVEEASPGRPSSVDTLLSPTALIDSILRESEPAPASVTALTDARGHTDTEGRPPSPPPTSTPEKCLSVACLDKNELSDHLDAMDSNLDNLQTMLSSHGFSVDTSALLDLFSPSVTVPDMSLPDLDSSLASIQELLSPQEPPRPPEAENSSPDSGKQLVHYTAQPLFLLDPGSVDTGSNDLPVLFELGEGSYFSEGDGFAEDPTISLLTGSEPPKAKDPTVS

As to `CC(=O)c1c(C)c([N+](=O)[O-])c(C(C)(C)C)c([N+](=O)[O-])c1C`, the result in assay [1], in assay [2], in assay [3], in assay [4], in assay [5] and in [6] was inactive. Moreover, the outcome in assay [7], in assay [8], in assay [10], in assay [11], in assay [13] and in [14] was inactive. Besides, the result in [15], in assay [16], in [17], in assay [18] and in assay [19] was inactive. Also, the AC50 in [9] was 11.5 µM (active); in assay [12], 2.28 µM (active).

Take `ClC(c1ccccc1)(c1ccccc1)c1ccccc1`: the molecule was called inactive in assay [1], in assay [2], in [3], in assay [4], in assay [5] and in assay [6]. The call in assay [7], in [8], in [9], in assay [10], in [11] and in [13] was inactive. The outcome in assay [14], in assay [15], in assay [16], in assay [17], in [18] and in assay [20] was inactive. Also, the molecule was classed as inactive in [19]. Moreover, the AC50 in assay [12] was 2.59 µM (active).

Regarding `CCCCCCCCSCCO`, the results for the concentration at half-maximal activity (AC50) in [1], in assay [9] and in assay [12] were 151 µM (active), 153 µM (active) and 25 µM (active), respectively. Besides, the outcome in [2], in [3], in assay [4], in [5], in assay [6] and in assay [7] was inactive. In addition, the molecule was classed as inactive in [8], in assay [10], in assay [11], in assay [14], in [15] and in assay [16]. Also, the outcome in [17], in assay [18], in assay [20] and in [19] was inactive.
